Results reported in PubChem BioAssay (EPA / NIEHS).
Results filed as inconclusive are left out. Active and inactive are the calls of the source. Rule for the calls, unless noted: active = hit-call score of the fitted dose curve at least 0.9, where 1 is the maximum; inconclusive = response in the unintended direction; inactive = score below 0.9.

Legend:
[1] = ATG_TAL_CIS: Attagene CIS-FACTORIAL HepG2 Assay for human TAL Basal Promoter (AID 2282966; active = hit-call score of the fitted dose curve at least 0.9, where 1 is the maximum; inactive = score below 0.9;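 note: background control endpoint measuring basal TAL promoter reporter mRNA not a specific factor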); details: HepG2 Attagene cis-factorial TAL promoter reporter; actives raise or lower the signal
Outline: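 Background-control endpoint: basal TAL promoter reporter transcripts in transiently transfected HepG2, measured 24 h after dosing. Read-out by RT-PCR with fluorescent primer extension and capillary electrophoresis; gain or loss of signal fitted relative to DMSO.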

[2] = molecular target: X-box-binding protein 1 (Homo sapiens) (UniProt P17861); assay: ATG_Xbp1_CIS: Attagene CIS-FACTORIAL HepG2 Assay for human X-box Binding Protein 1 (XBP1) (AID 2282972; active = hit-call score of the fitted dose curve at least 0.9, where 1 is the maximum; inactive = score below 0.9); details: HepG2 XBP1 cis-element reporter, Attagene multiplex; actives raise or lower the signal
Chain of X-box-binding protein 1 (Homo sapiens) (P17861 whole entry, looked up): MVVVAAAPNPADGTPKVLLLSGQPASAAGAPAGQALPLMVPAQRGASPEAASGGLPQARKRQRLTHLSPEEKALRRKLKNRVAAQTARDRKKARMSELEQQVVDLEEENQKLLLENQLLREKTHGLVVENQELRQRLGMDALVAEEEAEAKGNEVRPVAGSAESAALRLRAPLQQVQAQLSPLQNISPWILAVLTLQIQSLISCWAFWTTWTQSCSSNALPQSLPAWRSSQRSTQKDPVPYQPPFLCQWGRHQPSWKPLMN
Outline: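 Reporter transcripts were quantified by RT-PCR with fluorescent primer extension and capillary electrophoresis after 24 h chemical exposure. Cells: transiently transfected HepG2 carrying cis-regulated reporter constructs; data fitted bidirectionally relative to DMSO.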

[3] = ATG_M_06_TRANS: Attagene TRANS-FACTORIAL HepG2 Assay for M06 Transcription Factor (Internal Marker) (AID 2282983); details: HepG2 Attagene TRANS M06 internal marker reporter;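 note: reporter transcript level by RT-PCR then capillary electrophoresis fluorescence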
Outline: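 Background-control reporter readout: after 24 h chemical exposure of transiently transfected HepG2 (GAL4-UAS reporter units), mRNA quantified by RT-PCR with fluorescent labeling and capillary electrophoresis. Gain-of-signal fitting against DMSO baseline.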

[4] = ATG_M_32_TRANS: Attagene TRANS-FACTORIAL HepG2 Assay for M32 Transcription Factor (Internal Marker) (AID 2282984); details: HepG2 Attagene TRANS M32 internal marker reporter
Outline: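 Internal background reporter in transfected HepG2: after 24 h chemical exposure, RNA reverse-transcribed, reporter cDNA amplified, fluorescently labelled and HpaI-cut, then sized by capillary electrophoresis. Gain of signal fitted against DMSO control.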

[5] = molecular target: Nuclear receptor subfamily 4 group A member 2 (Homo sapiens) (UniProt P43354); assay: ATG_NURR1_TRANS: Attagene TRANS-FACTORIAL HepG2 Assay for human Nuclear Receptor Related Protein 1 (NURR1) (AID 2282985); details: HepG2 Attagene TRANS reporter, mRNA readout
Chain of Nuclear receptor subfamily 4 group A member 2 (Homo sapiens) (P43354 whole entry, looked up, the tested form may be a part): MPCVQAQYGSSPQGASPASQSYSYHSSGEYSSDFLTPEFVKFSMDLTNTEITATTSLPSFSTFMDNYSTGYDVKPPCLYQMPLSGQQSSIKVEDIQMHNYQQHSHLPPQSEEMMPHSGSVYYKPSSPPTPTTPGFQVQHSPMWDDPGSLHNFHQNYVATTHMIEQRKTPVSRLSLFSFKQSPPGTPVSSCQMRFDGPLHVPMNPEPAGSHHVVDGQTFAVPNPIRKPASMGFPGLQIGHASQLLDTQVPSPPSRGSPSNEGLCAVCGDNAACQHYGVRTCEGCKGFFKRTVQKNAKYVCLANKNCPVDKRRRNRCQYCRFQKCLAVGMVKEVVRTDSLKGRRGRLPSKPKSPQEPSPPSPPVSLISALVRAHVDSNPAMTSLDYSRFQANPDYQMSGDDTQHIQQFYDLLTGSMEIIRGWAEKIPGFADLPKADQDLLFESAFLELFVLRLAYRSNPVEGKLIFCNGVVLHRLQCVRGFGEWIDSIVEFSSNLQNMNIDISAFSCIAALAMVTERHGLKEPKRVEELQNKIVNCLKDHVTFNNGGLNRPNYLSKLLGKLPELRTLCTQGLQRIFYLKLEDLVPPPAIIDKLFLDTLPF
Outline: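 Reporter transcript induction, measured by RT-PCR with fluorescent labelling, HpaI digestion and capillary electrophoresis, after 24 hr dosing of human HepG2 cells transiently expressing an exogenous NR-Gal4 fusion with GAL4-UAS-driven reporters; DMSO as baseline.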

[6] = ATG_VDRE_CIS: Attagene CIS-FACTORIAL HepG2 Assay for human Vitamin D Receptor Element (VDRE) (AID 2282968; active = hit-call score of the fitted dose curve at least 0.9, where 1 is the maximum; inactive = score below 0.9); details: HepG2 VDRE cis-reporter transcription, actives raise or lower the signal
Outline: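 Readout is VDRE-driven reporter mRNA reflecting endogenous factor activity in human HepG2 cells, sampled 24 h post-dose. Quantification used labelled RT-PCR products separated by capillary electrophoresis; bidirectional analysis relative to DMSO.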

[7] = ATG_M_19_TRANS: Attagene TRANS-FACTORIAL HepG2 Assay for M19 Transcription Factor (Internal Marker) (AID 2282974); details: HepG2 Attagene TRANS-FACTORIAL M19 internal marker reporter
Outline: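 Gain-of-signal in reporter mRNA, relative to DMSO, was scored from capillary electrophoresis fluorescence. HepG2 cells carried transiently transfected multiple reporter transcription units and were incubated with test chemicals for 24 h.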

[8] = molecular target: Oxysterols receptor LXR-beta (Homo sapiens) (UniProt P55055); assay: ATG_LXRb_TRANS: Attagene TRANS-FACTORIAL HepG2 Assay for human Liver X Receptor beta (LXRb) (AID 2282981); details: HepG2 Attagene TRANS GAL4-LXRb reporter, mRNA
Chain of Oxysterols receptor LXR-beta (Homo sapiens) (P55055 whole entry, looked up, the tested form may be a part): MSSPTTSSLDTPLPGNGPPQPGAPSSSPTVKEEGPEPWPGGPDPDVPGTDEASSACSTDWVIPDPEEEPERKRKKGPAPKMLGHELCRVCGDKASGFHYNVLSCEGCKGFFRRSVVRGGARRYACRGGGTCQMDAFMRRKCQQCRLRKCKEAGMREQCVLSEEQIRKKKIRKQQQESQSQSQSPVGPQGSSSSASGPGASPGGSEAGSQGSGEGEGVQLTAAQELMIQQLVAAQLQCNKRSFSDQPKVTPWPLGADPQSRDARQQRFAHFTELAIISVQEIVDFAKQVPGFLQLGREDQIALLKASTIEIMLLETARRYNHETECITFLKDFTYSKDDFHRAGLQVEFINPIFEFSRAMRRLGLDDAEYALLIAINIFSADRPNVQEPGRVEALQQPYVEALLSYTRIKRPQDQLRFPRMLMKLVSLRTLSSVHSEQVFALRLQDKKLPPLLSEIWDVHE
Outline: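 After 24 h chemical treatment of transfected HepG2 cells carrying exogenous NR-Gal4 chimeras, reporter mRNA was quantified by fluorescent RT-PCR and capillary electrophoresis; activity taken as increase over DMSO controls.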

[9] = molecular target: Hepatocyte nuclear factor 4-alpha (Homo sapiens) (UniProt P41235); assay: ATG_HNF4a_TRANS: Attagene TRANS-FACTORIAL HepG2 Assay for human Hepatocyte Nuclear Factor 4 alpha (HNF4a) (AID 2282982); details: HepG2 HNF4a transactivation reporter, mRNA readout
Chain of Hepatocyte nuclear factor 4-alpha (Homo sapiens) (P41235 whole entry, looked up, the tested form may be a part): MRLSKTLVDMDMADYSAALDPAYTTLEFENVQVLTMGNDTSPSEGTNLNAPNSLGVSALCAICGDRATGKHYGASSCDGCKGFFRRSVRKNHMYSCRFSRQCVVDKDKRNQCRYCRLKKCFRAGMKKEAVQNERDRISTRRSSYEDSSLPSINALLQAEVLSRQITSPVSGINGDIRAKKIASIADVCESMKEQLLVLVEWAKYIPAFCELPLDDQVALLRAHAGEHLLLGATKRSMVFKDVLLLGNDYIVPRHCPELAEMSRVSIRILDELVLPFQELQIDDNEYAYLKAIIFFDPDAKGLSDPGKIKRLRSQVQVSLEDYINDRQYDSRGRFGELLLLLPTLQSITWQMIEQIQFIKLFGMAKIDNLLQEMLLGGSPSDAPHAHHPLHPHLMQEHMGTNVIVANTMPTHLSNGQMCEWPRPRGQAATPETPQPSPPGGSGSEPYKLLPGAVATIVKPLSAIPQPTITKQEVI
Outline: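 Activity of an exogenous HNF4a–Gal4 fusion scored as induced GAL4-UAS reporter transcripts after 24 h chemical exposure of transfected human HepG2 cells. Read-out via RT-PCR with 6-FAM labelling and capillary electrophoresis; rise over DMSO baseline.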

[10] = molecular target: Nuclear receptor subfamily 1 group I member 3 (Homo sapiens) (UniProt Q14994); assay: ATG_CAR_TRANS: Attagene TRANS-FACTORIAL HepG2 Assay for human Constitutive Androstane Receptor (CAR) (AID 2282969); details: HepG2 Attagene TRANS-FACTORIAL CAR reporter;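 note: activators raise reporter mRNA above DMSO so AC50 marks induction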
Chain of Nuclear receptor subfamily 1 group I member 3 (Homo sapiens) (Q14994 whole entry, looked up, the tested form may be a part): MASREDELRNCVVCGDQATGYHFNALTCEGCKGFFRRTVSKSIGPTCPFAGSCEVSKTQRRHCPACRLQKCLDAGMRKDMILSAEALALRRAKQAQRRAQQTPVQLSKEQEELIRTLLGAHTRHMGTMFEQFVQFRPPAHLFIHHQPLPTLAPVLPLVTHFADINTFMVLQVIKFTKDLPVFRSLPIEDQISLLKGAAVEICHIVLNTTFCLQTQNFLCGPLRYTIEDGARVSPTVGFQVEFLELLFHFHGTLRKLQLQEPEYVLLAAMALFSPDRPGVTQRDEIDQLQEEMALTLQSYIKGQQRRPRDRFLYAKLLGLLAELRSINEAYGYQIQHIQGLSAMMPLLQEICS
Outline: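 Signal is reporter mRNA induction relative to DMSO, measured 24 h after dosing by RT-PCR with fluorescent primer extension and capillary electrophoresis. Human HepG2 liver cells carried transiently transfected chimeric NR-Gal4/GAL4-UAS reporter constructs.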

[11] = molecular target: Steroid hormone receptor ERR1 (Homo sapiens) (UniProt P11474); assay: ATG_ERRa_TRANS: Attagene TRANS-FACTORIAL HepG2 Assay for human Estrogen-Related Receptor alpha (ERRa) (AID 2282971); details: HepG2 Attagene TRANS reporter, ERRa transactivation
Chain of Steroid hormone receptor ERR1 (Homo sapiens) (P11474 whole entry, looked up, the tested form may be a part): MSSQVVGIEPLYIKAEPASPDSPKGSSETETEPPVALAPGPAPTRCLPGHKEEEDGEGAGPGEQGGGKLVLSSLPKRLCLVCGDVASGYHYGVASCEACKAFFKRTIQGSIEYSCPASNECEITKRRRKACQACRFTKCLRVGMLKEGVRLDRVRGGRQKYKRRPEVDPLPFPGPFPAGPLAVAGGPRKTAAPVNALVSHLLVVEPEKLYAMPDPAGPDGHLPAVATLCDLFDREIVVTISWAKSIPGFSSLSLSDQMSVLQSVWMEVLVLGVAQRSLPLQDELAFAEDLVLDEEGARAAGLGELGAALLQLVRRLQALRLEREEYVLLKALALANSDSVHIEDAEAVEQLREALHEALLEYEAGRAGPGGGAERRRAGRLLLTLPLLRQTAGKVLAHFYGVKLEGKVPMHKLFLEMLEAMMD
Outline: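 Reporter transcripts from ERRa-Gal4 chimera activity measured in transiently transfected human HepG2 cells 24 hours after dosing, using RT-PCR with 6-FAM primer extension, HpaI digestion and capillary electrophoresis; DMSO is baseline.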

[12] = molecular target: Estrogen-related receptor gamma (Homo sapiens) (UniProt P62508); assay: ATG_ERRg_TRANS: Attagene TRANS-FACTORIAL HepG2 Assay for human Estrogen-Related Receptor gamma (ERRg) (AID 2282977); details: HepG2 Attagene TRANS reporter, ERRg transactivation;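 note: hits increase reporter signal over DMSO so potencies reflect activators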
Chain of Estrogen-related receptor gamma (Homo sapiens) (P62508 whole entry, looked up, the tested form may be a part): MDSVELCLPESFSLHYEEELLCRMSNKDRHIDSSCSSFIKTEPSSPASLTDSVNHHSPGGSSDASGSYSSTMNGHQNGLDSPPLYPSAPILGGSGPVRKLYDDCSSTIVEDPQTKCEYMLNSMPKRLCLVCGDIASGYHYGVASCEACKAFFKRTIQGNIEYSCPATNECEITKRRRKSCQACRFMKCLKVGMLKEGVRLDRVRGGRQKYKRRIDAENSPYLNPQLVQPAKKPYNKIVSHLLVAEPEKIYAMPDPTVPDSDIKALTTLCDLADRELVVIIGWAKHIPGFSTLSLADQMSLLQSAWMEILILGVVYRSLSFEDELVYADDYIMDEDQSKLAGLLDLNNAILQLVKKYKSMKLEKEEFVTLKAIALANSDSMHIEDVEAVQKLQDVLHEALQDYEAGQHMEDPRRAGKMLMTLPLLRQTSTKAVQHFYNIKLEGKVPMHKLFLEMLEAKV
Outline: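 Exogenous NR-Gal4 chimera activity measured as reporter transcript induction after 24 h in transiently transfected HepG2 cells. RNA reverse-transcribed, PCR-amplified, 6-FAM-labelled and resolved by capillary electrophoresis; increase over DMSO baseline.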

[13] = molecular target: Glucocorticoid receptor (Homo sapiens) (UniProt P04150); assay: ATG_GR_TRANS: Attagene TRANS-FACTORIAL HepG2 Assay for human Glucocorticoid Receptor (GR) (AID 2282978); details: HepG2 Attagene TRANS GR reporter, mRNA transcription;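 note: activators score as hits since higher reporter transcript over DMSO is fitted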
Chain of Glucocorticoid receptor (Homo sapiens) (P04150 whole entry, looked up, the tested form may be a part): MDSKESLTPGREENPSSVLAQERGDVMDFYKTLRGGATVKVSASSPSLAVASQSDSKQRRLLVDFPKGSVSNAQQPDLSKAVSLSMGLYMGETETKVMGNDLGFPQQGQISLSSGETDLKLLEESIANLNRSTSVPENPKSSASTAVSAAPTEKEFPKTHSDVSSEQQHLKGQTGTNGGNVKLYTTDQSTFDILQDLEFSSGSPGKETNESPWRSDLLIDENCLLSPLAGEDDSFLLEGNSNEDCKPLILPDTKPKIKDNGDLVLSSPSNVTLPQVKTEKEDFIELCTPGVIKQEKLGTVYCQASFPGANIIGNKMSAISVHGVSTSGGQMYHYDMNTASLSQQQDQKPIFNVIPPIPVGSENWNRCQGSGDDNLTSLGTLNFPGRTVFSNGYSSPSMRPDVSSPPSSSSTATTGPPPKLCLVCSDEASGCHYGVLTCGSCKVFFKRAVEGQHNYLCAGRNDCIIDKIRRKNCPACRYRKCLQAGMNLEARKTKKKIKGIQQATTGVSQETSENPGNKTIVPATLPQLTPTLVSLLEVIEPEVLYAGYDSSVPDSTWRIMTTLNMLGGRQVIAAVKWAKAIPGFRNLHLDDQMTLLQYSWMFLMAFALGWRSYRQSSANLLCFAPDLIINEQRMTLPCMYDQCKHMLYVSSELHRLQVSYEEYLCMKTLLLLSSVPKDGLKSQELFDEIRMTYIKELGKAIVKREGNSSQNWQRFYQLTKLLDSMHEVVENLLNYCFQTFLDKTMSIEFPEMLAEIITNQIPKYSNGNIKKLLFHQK
Outline: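 HepG2 transient transfection, multiple reporter units, GAL4-UAS under NR-GAL4 chimera control. 24 h treatment. Reporter mRNA by RT-PCR/CE fluorescence, DMSO as negative control.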

[14] = molecular target: Bile acid receptor (Homo sapiens) (UniProt Q96RI1); assay: ATG_FXR_TRANS: Attagene TRANS-FACTORIAL HepG2 Assay for Farnesoid X Receptor (FXR) (AID 2282979); details: HepG2 Attagene TRANS FXR-GAL4 reporter transcription;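 note: hits raise reporter mRNA above DMSO so AC50 marks FXR activation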
Chain of Bile acid receptor (Homo sapiens) (Q96RI1 whole entry, looked up, the tested form may be a part): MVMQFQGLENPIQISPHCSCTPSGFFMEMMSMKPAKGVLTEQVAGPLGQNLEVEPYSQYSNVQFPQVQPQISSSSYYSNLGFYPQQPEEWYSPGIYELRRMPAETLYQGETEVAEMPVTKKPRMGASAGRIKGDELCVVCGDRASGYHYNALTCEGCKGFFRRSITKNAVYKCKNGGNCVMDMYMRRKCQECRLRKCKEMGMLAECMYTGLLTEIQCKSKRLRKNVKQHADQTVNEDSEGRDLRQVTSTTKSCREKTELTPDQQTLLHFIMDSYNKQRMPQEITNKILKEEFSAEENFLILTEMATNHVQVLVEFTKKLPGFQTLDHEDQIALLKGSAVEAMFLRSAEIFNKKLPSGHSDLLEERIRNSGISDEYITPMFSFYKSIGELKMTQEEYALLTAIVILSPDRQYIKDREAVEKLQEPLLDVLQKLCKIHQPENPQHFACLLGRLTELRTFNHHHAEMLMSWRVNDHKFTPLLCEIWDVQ
Outline: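 Reporter transcripts from transfected HepG2 cells were measured 24 h after dosing, using RT-PCR with capillary electrophoresis of 6-FAM-labelled fragments. The read-out reflects activity of exogenous FXR-Gal4 chimera on GAL4-UAS units, with induction relative to DMSO.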

[15] = ATG_Hpa5_TRANS: Attagene TRANS-FACTORIAL HepG2 Assay for human GAL4-Hpa5 Hepatocyte Transcription Factor Basal Promoter (AID 2282975); details: HepG2 Attagene GAL4-Hpa5 transcription reporter;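 note: hits are increases in reporter mRNA over DMSO baseline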
Outline: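 Gain-of-signal versus DMSO is fitted for reporter mRNA quantified by RT-PCR and capillary electrophoresis after 24 h exposure. This endpoint is an internal background marker in transiently transfected HepG2 cells carrying GAL4-UAS reporter units.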

[16] = molecular target: Oxysterols receptor LXR-alpha (Homo sapiens) (UniProt Q13133); assay: ATG_LXRa_TRANS: Attagene TRANS-FACTORIAL HepG2 Assay for human Liver X Receptor alpha (LXRa) (AID 2282980); details: HepG2 Attagene TRANS reporter, LXRa transactivation
Chain of Oxysterols receptor LXR-alpha (Homo sapiens) (Q13133 whole entry, looked up, the tested form may be a part): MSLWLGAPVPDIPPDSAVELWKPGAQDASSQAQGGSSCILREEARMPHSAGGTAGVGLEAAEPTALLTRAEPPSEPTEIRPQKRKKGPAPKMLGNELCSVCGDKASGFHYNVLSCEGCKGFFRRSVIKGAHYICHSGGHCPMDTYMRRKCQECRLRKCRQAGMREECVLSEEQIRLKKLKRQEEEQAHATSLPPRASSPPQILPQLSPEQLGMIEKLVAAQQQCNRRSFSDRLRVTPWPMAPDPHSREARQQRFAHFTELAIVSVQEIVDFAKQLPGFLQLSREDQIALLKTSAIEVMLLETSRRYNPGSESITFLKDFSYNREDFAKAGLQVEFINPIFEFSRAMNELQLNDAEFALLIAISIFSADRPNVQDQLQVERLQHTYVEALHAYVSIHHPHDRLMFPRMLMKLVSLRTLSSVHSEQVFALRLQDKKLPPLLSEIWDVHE
Outline: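 Chemical-induced reporter mRNA measured by RT-PCR with fluorescent labelling and capillary electrophoresis after 24 h dosing of transiently transfected HepG2 cells expressing exogenous NR-Gal4 chimeras; increases scored against DMSO baseline.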

Measured: AC50

CCOP(=O)(OCC)Oc1cc(C)nc(C(C)C)n1
inactive: [1] | [2] | [3] | [4] | [5]

C[N+]1(C)CCCCC1
inactive: [1] | [6] | [2] | [7] | [8] | [9] | [5]

C=C(C)[C@H]1Cc2c(ccc3c2O[C@@H]2COc4cc(OC)c(OC)cc4[C@@H]2C3=O)O1
active: [2] 0.0204 µM
inactive: [1] | [10] | [11] | [12] | [8] | [9] | [3]

CN1COCN(Cc2cnc(Cl)s2)C1=N[N+](=O)[O-]
inactive: [1] | [6] | [2] | [13] | [14] | [8] | [9] | [3] | [4]

COP(=O)(NC(C)=O)SC (stereo not given)
not listed: [4] | [5] | [7] | [11] | [12] | [14]
inactive: all other assays above

CN(C)C(=O)Nc1cccc(C(F)(F)F)c1
inactive: [1] | [6] | [2] | [7] | [8] | [4]
